Experimental data: the supplement of paper PMC6555819

Assays:
Assay in all cases: PBM binding z-score (relative to random genomic background probes); higher = stronger binding; sequences stand for … in GC…GCGATTGACAGCGTAGAATGAAGG
[1] = test system: PPARg:RXRa DBDmut IVT, anti-RXR (DBD mutation: RXRa K156A/R161A, NR concentration 270 nM, RXRa partner concentration 90 nM)
In short: (§1)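 Antibodies against each partner of ligand-free nuclear receptor dimers (one per run) detected binding on custom Agilent 4×180K protein-binding microarrays after 1 h incubation. The double-stranded probes had 34-nt variable regions carrying direct-repeat seeds, single-nucleotide variants, half-site ablations and random human genomic background sequences. Binding z-scores, from regression-normalized fluorescence, use the random background probes as reference.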

[2] = test system: PPARg:RXRa IVT, anti-PPARg (NR concentration 270 nM, RXRa partner concentration 90 nM)
In short: as §1

[3] = test system: PPARg DBDmut:RXRa IVT, anti-PPARg (DBD mutation: PPARg1 K132A/R137A, NR concentration 270 nM, RXRa partner concentration 90 nM)
In short: as §1

[4] = test system: PPARg DBDmut IVT, anti-PPARg (DBD mutation: PPARg1 K132A/R137A, NR concentration 270 nM)
In short: as §1

[5] = test system: PPARg homodimer (NR concentration 180 nM)
In short: as §1

[6] = test system: PXR:RXRa (NR concentration 270 nM, RXRa partner concentration 90 nM)
In short: as §1

[7] = test system: PXR homodimer (NR concentration 270 nM)
In short: as §1

[8] = test system: RARa:RXR (NR concentration 270 nM, RXRa partner concentration 90 nM)
In short: as §1

[9] = test system: RARa homodimer (NR concentration 270 nM)
In short: as §1

[10] = test system: RARb:RXRa (NR concentration 270 nM, RXRa partner concentration 90 nM)
In short: as §1

| Sequence | PBM binding z-score [1] | PBM binding z-score [2] | PBM binding z-score [3] | PBM binding z-score [4] | PBM binding z-score [5] | PBM binding z-score [6] | PBM binding z-score [7] | PBM binding z-score [8] | PBM binding z-score [9] | PBM binding z-score [10] |
| --- | --- | --- | --- | --- | --- | --- | --- | --- | --- | --- |
| TAGCCTAGGTCATTGGGCCAGCATAGTACGCATC | 2.61 | 3.89 | 0.103 | -0.682 | 0.524 | 1.58 | -0.351 | 2.11 | -0.399 | 3.64 |
| AGACTGAGGTTATTAAGATCAGGGAATTGCGGTC | 0.46 | 0.765 | 0.238 | -0.249 | 0.438 | 1.08 | 0.427 | 1.52 | 0.126 | 1.4 |
| CGAGACAGGTGAAAGGTAACTCAGTCTGGTACGC | 1.78 | 2.95 | 0.301 | -1.14 | 1.05 | 0.75 | -0.102 | 1.92 | -0.282 | 1.19 |
| GCTGCTAGGTCAGGTTGCTCAGCTAACGGGTACG | 2.92 | 2.01 | -0.97 | -0.836 | 0.251 | -0.00315 | -0.858 | 0.655 | -0.624 | 3.17 |
| AATATAGGGTCACTAGGCCAGAGTAGGTACGAAT | 5.21 | 6.14 | 2.32 | 1.64 | 2.41 | 3.05 | 0.508 | 4.66 | 0.81 | 4.11 |
| CCTACTGGGCCAAGGTCATTTATCAGTCAAAGCA | 3.45 | 4.56 | -0.913 | -0.873 | 1.83 | 3.22 | 1.73 | 3.28 | 0.0192 | 3.15 |
| CCTGCTAGGTCAATGGTCAGCTAGAGCAGCTCGC | 4.03 | 3.86 | -0.82 | -0.691 | 1.03 | 0.552 | -0.638 | 1.5 | -0.363 | 3.71 |
| TCATATAGGTAAACAGGCGAAAGTCCGTAAGTTA | 4.24 | 2.83 | 0.751 | 0.916 | 1.19 | 0.767 | 0.508 | 1.04 | 0.681 | 0.356 |
| ATCGAAAGGCCGAAGGTGAGTATACCCACCCGAA | -0.869 | 0.122 | -0.0521 | -0.507 | -0.197 | -0.245 | -0.678 | 0.273 | -0.544 | 1.04 |
| CGTCAAAGTTCAAGGTAACGTATCAGAAAGCAGC | 1.16 | 2.03 | 0.808 | -0.101 | 2.73 | 4.22 | 3.05 | 3.48 | 1.28 | 4.98 |
| TCATATAGGTAAATGCTAGGAGAAAGTCCGATCT | 3.74 | 1.59 | 1.52 | 1.09 | 0.813 | 0.458 | 0.215 | 0.385 | 0.843 | 0.136 |
| TCTTGTAGATCAGCAGGGTAAGAAAGCTGGCCAA | 1.81 | 0.207 | -0.22 | -0.694 | -0.287 | 0.0405 | -0.245 | 0.188 | -0.0241 | -0.199 |
| TAACCTAGGTCAGATCGGGCCAGTATACGCTATA | 1.82 | 3.4 | 0.884 | -0.00517 | 1.09 | 1.54 | -0.137 | 1.38 | -0.0765 | 3.32 |
| AGAATGAGGTTATACGTAGATTAGGGAAGAAAGT | 3.81 | 2.24 | 1.48 | 1 | 0.912 | 1.38 | 0.713 | 1.72 | 0.516 | 1.63 |
| GCTAGCAGGCCATTTGGGTCACGCAATGACGGGC | 2.42 | 3.05 | -0.368 | -0.646 | 0.0821 | 1.13 | -0.117 | 1.88 | -0.356 | 1.91 |
| TCGAGTAGGTCACCAATGGGGCATTCAGCTTTCT | 5.54 | 6.57 | 0.462 | 0.45 | 1.71 | 2.42 | -0.543 | 3.13 | -0.919 | 3.84 |
| ATCTCTAGGTAAAGATAGTTCAGTGACTGCAAAT | 2.25 | 1.52 | 1.25 | 0.496 | 0.972 | 1.06 | 0.522 | 0.54 | 1.52 | 0.693 |
| TCTGCTAGGTCAACGATGGTCAGCTATTCTGCTA | 4.2 | 4.42 | 0.0784 | 0.733 | 0.972 | 1.41 | -1.08 | 2.24 | -0.753 | 4.11 |
| CATACAGGGTCAGCTTGGCCAGAGTAGGGACGGC | 1.04 | 2.5 | 0.91 | 0.462 | 1.09 | 2.01 | -0.3 | 2.93 | 0.544 | 3.99 |
| CGAACTAGGTCATTGACAGGACAGGGAATAGTAA | 8.02 | 8.21 | 2.18 | 1.03 | 1.49 | 1.43 | 0.107 | 2.22 | 0.195 | 3.69 |
| ATCTCTAGGTAACCAATTTCAGTGAATGCCGAAC | 3.89 | 2.94 | 1.28 | 1.42 | 0.77 | 0.453 | 0.601 | 0.264 | 0.959 | 0.458 |
| CGTCCAAGGTCAGAGAGGTGAGTGAATGCCGAGT | 2.79 | 3.19 | -0.199 | -0.145 | 3.3 | 3.15 | 1.96 | 3.43 | 0.424 | 4.78 |
| CCTCGGAGGACAACAGAAGGTCAGAGCTGCCAGA | 0.129 | 0.0477 | -0.565 | -1.32 | 1.42 | 1.43 | -0.04 | 1.95 | 0.344 | 3.02 |
| CGTCGAAGGTCAGAGAGGTCAGTGAATGCCGAGT | 2.6 | 3.03 | -0.434 | -0.601 | 6.33 | 6.06 | 11.6 | 5.68 | 3.9 | 5.05 |
